Measurements reported in PubChem BioAssay AID485313 (National Center for Advancing Translational Sciences (NCATS), 2010).
The whole screen tested about 320,000 compounds, of which about 7,600 (2.4%) were called active. Entries that show only a call come without a potency. Another 3% or so got no clear call; they are omitted. The call rests on the fitted dose curve; in most records, active means well fitted activation curve with a large enough effect; inconclusive means small, poorly fitted or top-dose-only effect; inactive means no such curve, though single readings can be large or run the other way. For the sample, actives were picked, then their nearest neighbours and some compounds at random.
Potency means the concentration at half of the fitted maximal effect.

Assay: qHTS Assay for NPC1 Promoter Activators; further: nearly all actives have a fitted effect of over 60% in size;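 on activation: reporter is driven by a mutant NPC1 promoter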
Settings: Huh7 NPC1 promoter luciferase reporter, 24 h; series mostly up to 9.22 µM
Summary of the method: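 Cells: Huh7 expressing luciferase under the NPC1 promoter, 1500/well. Seeded 2 h, compound added, incubated 24 h at 37 °C. Luciferase reagent, 10 min ambient, then luminescence.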
In the case of O=C(COC(=O)c1cc(S(=O)(=O)N2CCOCC2)ccc1Cl)NCCc1ccccc1, the Potency is reported as “inactive”.
In the case of CC(C)CCNC(=O)c1ccc2c(Cl)c3c(nc2c1)CCC3, the Potency is reported as 2 µM (active).
In the case of O=S(=O)(Nc1cc(Cl)ccc1N1CCOCC1)c1ccccc1Cl, the Potency is reported as “inactive”.
In the case of CC1(C)CC(=O)C=C(c2ccc(Cl)c(C(F)(F)F)c2)C1, the Potency is reported as “inactive”.
With Cc1noc(C)c1/C=N/Nc1ccc2ccccc2n1 the Potency was 2.82 µM (active).
With O=S(=O)(Nc1ccc(Cl)cn1)c1cnc(Cl)c(Br)c1 the Potency was “inactive”.
In the case of Cc1ccc(C(=O)CNc2ccc(F)cc2)cc1, the Potency is reported as “inactive”.
With CC(C)c1ccc(NC(=O)Cn2ncc3ccccc32)cc1 the Potency was 0.891 µM (active).
For Cc1ccc(OCC(=O)Nc2ccc(-c3nnc(-c4ccco4)o3)cc2)cc1, the Potency was 2.82 µM (active).
For Cc1ccc(NS(=O)(=O)c2ccc3c(c2)CC(=O)N3)cc1Cl, the Potency was “inactive”.
With N#Cc1nc(Cc2cccc3ccccc23)oc1NCc1ccc2c(c1)OCO2 the Potency was “inactive”.
With CCCC(=O)N(CCN1CCOCC1)c1nc2ccc(OCC)cc2s1 the Potency was “inactive”.
In the case of CN(CCC1CCOCC1)Cc1cn[nH]c1-c1ccc(-c2ccccc2)cc1, the Potency is reported as “inactive”.
For Cc1ccccc1CSCC(=O)NC(=O)NC(C)(C)C, the Potency was “inactive”.
In the case of COc1ccc(OC)c(CN2CCN(C(=O)CNC(=O)c3cc(C)cc(C)c3)CC2)c1, the Potency is reported as “inactive”.
For O=[N+]([O-])c1cc(S(=O)(=O)NCCc2ccccn2)ccc1Cl, the Potency was “inactive”.
For O=C(NCc1ccncc1)c1cccc(NS(=O)(=O)c2ccc(F)c(F)c2)c1, the Potency was “inactive”.
With Cc1cc(=O)oc2cc(NC(=O)C(C)Oc3ccccc3)ccc12 (configuration not stated) the Potency was “inactive”.
With Cc1cccc(OCC(=O)NCC(=O)N/N=C/c2ccc(N(C)C)cc2)c1 the Potency was “inactive”.
In the case of Cc1[nH]c2ccccc2c1C(=O)C(C)Sc1nnc(C2CC2)o1 (configuration not stated), the Potency is reported as “inactive”.
With COc1ccccc1C(=O)NCCC(=O)N(C)Cc1cccnc1 the Potency was “inactive”.
In the case of Cc1[nH]n(C)c(=O)c1C(=O)c1c(-c2c(Cl)cccc2Cl)noc1C, the Potency is reported as “inactive”.
For c1ccc(CCc2nc(-c3ccncc3)no2)cc1, the Potency was “inactive”.
For C[C@@H]1NC(=O)[C@@]2(C)[C@@H](c3ccccc3)[C@H]3COc4ccccc4[C@@H]3N2C1=O, the Potency was “inactive”.
With CSc1ncccc1C(=O)Nc1nc2ccc(F)cc2s1 the Potency was 0.126 µM (active).
With O=C(O)c1ccc(N=NN2CCOCC2)cc1 the Potency was “inactive”.
In the case of CCOC(=O)c1ccc(NC2Nc3cc(C)nn3S2)cc1 (configuration not stated), the Potency is reported as “inactive”.
In the case of COc1ccccc1OCCOc1ccc(/C=N/n2cnnc2)cc1, the Potency is reported as “inactive”.
With CN(Cc1cccs1)C(=O)CN1C(=O)c2ccccc2S1(=O)=O the Potency was “inactive”.
With COc1ccc(Cn2c(=S)[nH]c3cc(C(=O)N4CCCCC4)ccc3c2=O)cc1 the Potency was “inactive”.
With O=C(Nc1cccnc1)c1cc(Cl)ccc1Cl the Potency was “inactive”.
In the case of CC(=O)Nc1ccc(-c2nc3ccccc3o2)cc1, the Potency is reported as 1.12 µM (active).
With CC(=O)c1ccc(S(=O)(=O)N2CCN(C(=O)/C=C/c3ccc4ccccc4n3)CC2)cc1 the Potency was “inactive”.
With CC[C@H](C)C(=O)N[C@H]1CCCN1C(=O)/C=C/c1ccccc1 the Potency was “inactive”.
For c1ccc2[nH]c(-c3nc4ccccc4[nH]3)nc2c1, the Potency was 1.26 µM (active).
In the case of O=C(Nc1cccnc1)c1cccc(S(=O)(=O)N2CCCC2)c1, the Potency is reported as “inactive”.
With COc1cccc(-c2nnc(SCCOc3ccc4c(C)cc(=O)oc4c3)o2)c1 the Potency was “inactive”.
With Cc1ccc(SCCC(=O)NC(C(C)C)C(C)C)cc1 the Potency was “inactive”.
In the case of COc1c(Cl)cc(C(=O)Nc2ccc(Cl)cn2)cc1Cl, the Potency is reported as “inactive”.
With Clc1ccc(-n2nnnc2-c2cnc(-c3ccccn3)nc2-c2cccs2)cc1 the Potency was “inactive”.
In the case of Cc1ccc(N/N=C2\COC(C)(C)CC2=O)cc1, the Potency is reported as 2.82 µM (active).
In the case of COc1cccc(NC(=O)c2ccc(Cn3cc([N+](=O)[O-])cn3)o2)c1, the Potency is reported as “inactive”.
For Cc1ccc(C(=O)NNc2ncnc3ccccc23)cc1, the Potency was 3.16 µM (active).
For C=CCSc1nnc(NC(=O)c2ccc(NC(C)=O)cc2)s1, the Potency was “inactive”.
In the case of CC1CCCC(NC(=O)c2cc(S(=O)(=O)N3CCCCC3)ccc2Cl)C1C (configuration not stated), the Potency is reported as “inactive”.
For COc1cc(OC)cc(-c2c(-c3cccs3)c3cc(-c4ccc(OC)nc4)ccc3n2C)c1, the Potency was “inactive”.
In the case of COC(=O)c1ccc(COC(=O)CNC(=O)c2cccc(OC)c2)o1, the Potency is reported as “inactive”.
For O=C(OCC(=O)N1CCc2ccccc21)c1ccc([N+](=O)[O-])cc1, the Potency was “inactive”.
For O=C(NCCC1=CCCCC1)c1ccc(Cl)c([N+](=O)[O-])c1, the Potency was “inactive”.
In the case of CN(Cc1nc2ccccc2s1)C(=O)c1ccc(F)cc1, the Potency is reported as “inactive”.
With CN1CCN(c2ccc(NC(=O)c3ccc4c(c3)OCCO4)cc2Cl)CC1 the Potency was 3.55 µM (active).
For COc1ccc(/C=C2\CCc3ccccc3C2=O)c(OC)c1OC, the Potency was “inactive”.
In the case of COc1cc(/C=N\Nc2ccc([N+](=O)[O-])cn2)ccc1OCC(=O)O, the Potency is reported as “inactive”.
For CC(c1ccccn1)N(C)C(=O)c1ccc2nc(Cc3cccc(Cl)c3)oc2c1 (configuration not stated), the Potency was 3.98 µM (active).
For COc1ccc(NC(=O)Cn2cc(C(=O)c3ccncc3)c(=O)c3cc(C)ccc32)cc1Cl, the Potency was “inactive”.
With CN(C)c1ccnc2sc(C(=O)c3ccccc3)c(N)c12 the Potency was 2.51 µM (active).
For CNS(=O)(=O)c1cccc(C(=O)OCCCC(=O)c2ccccc2)c1, the Potency was “inactive”.
For COc1ccc(-c2cc(C(=O)NCCCN3CCCC3=O)c3ccccc3n2)cc1OC, the Potency was “inactive”.
For COc1cc(-c2nnn(CC(=O)NCc3ccccc3)n2)cc(OC)c1OC, the Potency was “inactive”.
In the case of CCN(CC(=O)Nc1ccccc1OC)C(=O)CC1CC2CCC1C2 (configuration not stated), the Potency is reported as “inactive”.
In the case of CCCNS(=O)(=O)c1ccc(CCC(=O)NCc2cccnc2)cc1, the Potency is reported as “inactive”.
With CCN(CC)S(=O)(=O)c1ccc(CNC(=O)CN2C(=O)NC3(CCc4ccccc43)C2=O)cc1 (configuration not stated) the Potency was “inactive”.
For Cc1ccccc1-c1cc(C(=O)NCC2CC2)n(CC2CC(c3cccnc3)=NO2)n1 (configuration not stated), the Potency was “inactive”.
For CN1C(=O)/C(=C/C=C2\SCCN2C)OC1=S, the Potency was 3.98 µM (active).
With CN(C(=O)CSc1nnc(-c2ccc3c(c2)OCO3)o1)C1CCS(=O)(=O)C1 (configuration not stated) the Potency was “inactive”.
For NS(=O)(=O)c1ccc2nc(NC(=O)CS(=O)(=O)c3ccc(F)cc3)sc2c1, the Potency was “inactive”.
In the case of CCCCN(C(=O)c1ccc2ccccc2c1)c1c(N)n(CCCC)c(=O)[nH]c1=O, the Potency is reported as “inactive”.
